According to PubChem BioAssay AID720690 (Broad Institute, 2013):
Entries with a potency or affinity are not part of this list. Calls of active or inactive are those of the source.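 How the source made its calls: active means every repeat run showing a signal drop whose fitted half-maximal concentration is at most twice the top tested concentration; inconclusive means repeat runs disagree, or flat partial drop, or poor fit; inactive means the rest.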

Assay: HEK293T cytotoxicity, dose response, cytotoxicity control for miR-122 modulator project, cell-based, activator set, cherry-pick (AID 720690)
Details: HEK293T viability, CellTiter-Glo luminescence, 48 h; series mostly up to 26 µM

Structure (SMILES)	outcome
O=C(c1cccnc1)N1C[C@H]2[C@@H](c3ccccc31)[C@H](CO)N2C(=O)Nc1ccccc1	inactive
C[C@@H]1CN([C@@H](C)CO)S(=O)(=O)c2ccc(-c3ccccc3)cc2O[C@@H]1CN(C)C(=O)c1ccc2c(c1)OCO2	inactive
COCCNC(=O)C[C@@H]1CC[C@@H]2[C@H](COc3ccc(NS(=O)(=O)c4ccc(Cl)cc4)cc3C(=O)N2C)O1	inactive
CCCNC(=O)C[C@H]1CC[C@@H]2[C@@H](COc3ccc(NC(=O)c4ccc5c(c4)OCO5)cc3C(=O)N2C)O1	inactive
C/C=C/c1ccc([C@@H]2[C@@H](CNC(=O)CC)N(Cc3ccccn3)[C@H]2CO)cc1	inactive
CC(C)NC(=O)Nc1ccc2c(c1)C(=O)N(C)[C@@H]1CC[C@H](CC(=O)NCC(F)(F)F)O[C@H]1CO2	inactive
C[C@@H]1CN([C@@H](C)CO)S(=O)(=O)c2ccc(C#Cc3ccncc3)cc2O[C@@H]1CN(C)C(=O)Nc1ccc2c(c1)OCO2	inactive
O=C(C1CCOCC1)N1[C@H](CO)[C@H]2c3ccccc3NC[C@H]21	inactive
COc1cccc(NC(=O)C[C@@H]2CC[C@@H]3[C@@H](COc4ccc(NS(=O)(=O)c5cccc(F)c5)cc4C(=O)N3C)O2)c1	inactive
C/C=C/c1ccc([C@@H]2[C@@H](CO)N(C(=O)C3CC3)[C@H]2CN(C)C(=O)CC2CC2)cc1	inactive
CCN(C[C@@H]1N[C@H](CO)[C@H]1c1ccc(-c2ccc(F)cc2)cc1)C(=O)COC	inactive
COC(=O)C[C@@H]1CC[C@@H]2[C@@H](COc3ccc(NC(=O)c4cc(F)cc(F)c4)cc3C(=O)N2C)O1	inactive
CN1C(=O)c2cc(NC(=O)c3cccs3)ccc2OC[C@@H]2O[C@H](CC(=O)NCCN3CCCCC3)CC[C@H]21	inactive
COc1cccc(CNC(=O)C[C@@H]2CC[C@H]3[C@H](COc4ccc(NS(=O)(=O)c5ccccc5F)cc4C(=O)N3C)O2)c1	inactive
CN1C(=O)c2cc(NC(=O)c3cccc(F)c3)ccc2OC[C@H]2O[C@@H](CC(=O)O)CC[C@@H]21	inactive
CC(C)NC(=O)N1[C@H](CO)[C@@H](c2ccccc2)[C@@H]1CN(C)C(=O)c1cccnc1	inactive
O=C(Nc1ccc(F)cc1)N1C[C@H]2[C@@H](c3ccccc31)[C@H](CO)N2C(=O)c1ccncc1	inactive
NS(=O)(=O)c1ccc(Nc2nc(-c3cccnc3)cs2)cc1	inactive
COCC(=O)NC[C@@H]1[C@H](c2ccc(C3=CCCC3)cc2)[C@@H](CO)N1C(=O)C1CC1	inactive
CCOC(=O)C1CN(S(=O)(=O)c2ccccc2)CCN1S(=O)(=O)c1ccccc1 (centres undefined)	inactive

Structure (SMILES)	outcome
COCCN(C[C@@H]1[C@H](c2ccccc2)[C@@H](CO)N1C(=O)C1CCC1)C(C)=O	inactive
Cc1nn(C)cc1NC(=O)C[C@@H]1CC[C@H]2[C@@H](COc3ccc(NC(=O)Nc4cccc(Cl)c4)cc3C(=O)N2C)O1	inactive
CN1[C@@H](CO)[C@@H]2c3ccccc3N(C(=O)Nc3cc(F)ccc3F)C[C@@H]21	inactive
Cc1cc(C(=O)Nc2ccc3c(c2)C(=O)N(C)[C@H]2CC[C@@H](CC(=O)N[C@@H](C)c4ccccc4)O[C@H]2CO3)no1	inactive
CNC(=O)C[C@@H]1CC[C@@H]2[C@@H](COc3ccc(NC(=O)c4ccccc4F)cc3C(=O)N2C)O1	inactive
CCCNC(=O)C[C@@H]1CC[C@@H]2[C@@H](COc3ccc(NS(=O)(=O)c4ccccc4C)cc3C(=O)N2C)O1	inactive
COc1ccc(-c2c(C)nn3c(N)c(-c4ccccc4)cnc23)cc1OC	inactive
COc1cccc(CNC(=O)C[C@@H]2CC[C@H]3[C@H](COc4ccc(NC(C)=O)cc4C(=O)N3C)O2)c1	inactive
CC(=O)N1[C@H](CN(C(=O)c2ccc(F)cc2)C(C)C)[C@@H](c2ccccc2)[C@@H]1CO	inactive
CC(C)N(C[C@H]1[C@H](c2ccccc2)[C@@H](CO)N1S(C)(=O)=O)C(=O)CN(C)C	inactive
CN1C(=O)c2cc(NC(=O)c3cccs3)ccc2OC[C@@H]2O[C@@H](CC(=O)O)CC[C@@H]21	inactive
C[C@@H]1CN([C@H](C)CO)C(=O)c2cc(-c3cncnc3)cnc2O[C@H]1CN(C)Cc1ccc(Oc2ccccc2)cc1	inactive
COc1ccccc1C#Cc1ccc([C@H]2[C@@H](CO)N3CCCCN(CCC(F)(F)F)C[C@H]23)cc1	inactive
CN(C)CCCNC(=O)C[C@@H]1CC[C@H]2[C@H](COc3ccc(NC(=O)c4cccc(F)c4)cc3C(=O)N2C)O1	inactive
O=C(NCCCN1CCCC1)c1ccc(CSCc2cccc(Cl)c2)o1	inactive
CCC(=O)NC[C@H]1[C@H](c2ccc(C3=CCCC3)cc2)[C@H](CO)N1C(C)=O	inactive
CN(c1ccccc1)S(=O)(=O)c1ccc(C(=O)Nc2cccc(S(=O)(=O)N3CCOCC3)c2)cc1	inactive
CC(C)NC(=O)N(C)C[C@H]1Oc2cc(C#C[C@H](C)O)ccc2S(=O)(=O)N([C@@H](C)CO)C[C@H]1C	inactive
CCCNC(=O)N1[C@H](CNC(C)=O)[C@H](c2ccc(C3=CCCC3)cc2)[C@@H]1CO	inactive
